Test results: PubChem BioAssay (Tox21)
Calls of active or inactive are those of the source. Unless noted, calls follow the shape of the dose curve; as a rule, active = well fitted curve in the direction sought with a large enough effect in the repeat runs; inconclusive = weak or mixed curves; inactive = no such curve, though single readings can be large; an effect the other way counts as inactive or inconclusive.

Legend:
[1] = qHTS assay to identify small molecule antagonists of the thyroid receptor (TR) signaling pathway - cell viability counter screen (AID 743064); also: nearly all actives have a fitted effect of over 50% in size; also: potency is read from the fitted curve at half-maximal effect
How it was run: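 Plate GH3.TRE-Luc cells; incubate 4 h at 37 °C; add compound, then T3 to 1 nM final; incubate 23.5 h; add CellTiter-Fluor; incubate 30 min at 37 °C, 5% CO2; read fluorescence.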

[2] = qHTS assay to identify small molecule antagonists of the thyroid receptor (TR) signaling pathway (AID 743065); also: nearly all actives have a fitted effect of over 55% in size; also: potency is read from the fitted curve at half-maximal effect
How it was run: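 GH3.TRE-Luc rat pituitary cells carrying two TR response elements driving luciferase were plated for 4 h, given compound plus 1 nM T3 (final), and incubated 23.5 h at 37 C. ONE-Glo luminescence measured reporter inhibition; CellTiter-Fluor fluorescence tracked cytotoxicity.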

[3] = system: thyroid hormone receptor (rat, GH3 cells); test: qHTS assay to identify small molecule agonists of the thyroid receptor (TR) signaling pathway (AID 743066; calls by dose curve)
[4] = target: Estrogen receptor (Homo sapiens) (UniProt P03372); test: qHTS assay to identify small molecule antagonists of the estrogen receptor alpha (ER-alpha) signaling pathway (AID 743069; active = well fitted curve in the direction sought with a large enough effect in the signal ratio in the repeat runs, not every such curve was filed as active; inconclusive = weak or mixed curves, or effect the other way; inactive = no such curve, though single readings can be large or run the other way; the % refers to the signal ratio; also: potency is read from the fitted curve at half-maximal effect)
How it was run: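 Estradiol-stimulated ER-alpha-UAS-bla HEK293 cells, 18 hr compound exposure at 37C. LiveBLAzer B/G substrate, 2 hr RT, fluorescence read.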

[5] = qHTS assay to identify small molecule antagonists of the estrogen receptor alpha (ER-alpha) signaling pathway - cell viability counter screen (AID 743074; calls by dose curve;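 also: HEK293 cells carrying ER-alpha-UAS-bla reporter stimulated with 17beta-estradiol; nearly all actives have a fitted effect of over 45% in size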; also: potency is read from the fitted curve at half-maximal effect)
[6] = target: Estrogen receptor (Homo sapiens) (UniProt P03372); test: qHTS assay to identify small molecule agonists of the estrogen receptor alpha (ER-alpha) signaling pathway (AID 743075; calls by dose curve;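 also: HEK293 GripTite cells with ER-alpha and UAS-driven beta-lactamase reporter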; also: potency is read from the fitted curve at half-maximal effect)
[7] = target: Estrogen receptor (Homo sapiens) (UniProt P03372); test: qHTS assay to identify small molecule agonists of the estrogen receptor alpha (ER-alpha) signaling pathway using the BG1 cell line (AID 743079); conditions: BG1Luc4E2 cells, ERE-luciferase agonist, 22 h; activation: at 70.3 µM (top of the series); also: nearly all actives have a fitted effect of over 20% in size; also: potency is read from the fitted curve at half-maximal effect
[8] = qHTS assay to identify small molecule antagonists of the estrogen receptor alpha (ER-alpha) signaling pathway using the BG1 cell line - cell viability counter screen (AID 743081);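 also: compound given together with 17beta-estradiol as the ER stimulus; nearly all actives have a fitted effect of over 45% in size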; also: potency is read from the fitted curve at half-maximal effect
[9] = target: Aromatase (Homo sapiens) (UniProt P11511); test: qHTS assay to identify aromatase inhibitors (AID 743083); also: nearly all actives have a fitted effect of over 55% in size; also: potency is read from the fitted curve at half-maximal effect
[10] = qHTS assay to identify aromatase inhibitors - cell viability counter screen (AID 743084);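 also: cells stimulated with testosterone during compound exposure; nearly all actives have a fitted effect of over 55% in size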; also: potency is read from the fitted curve at half-maximal effect
[11] = target: Aryl hydrocarbon receptor (Homo sapiens) (UniProt P35869); test: qHTS assay to identify small molecule that activate the aryl hydrocarbon receptor (AhR) signaling pathway (AID 743085); also: nearly all actives have a fitted effect of over 15% in size; also: potency is read from the fitted curve at half-maximal effect;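 as to activation: HG2L7.5c1 human HepG2 liver cells with stably integrated DRE-driven firefly reporter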
How it was run: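 Steps: seed HepG2-AhR-luc cells; allow 5 h at 37C; pin-transfer test compound or vehicle; incubate 24 h at 37C; add viability dye (30 min, 37C) and read fluorescence; add luciferase substrate (30 min, RT) and read luminescence.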

[12] = qHTS assay to identify small molecule that activate the aryl hydrocarbon receptor (AhR) signaling pathway - cell viability counter screen (AID 743086); also: nearly all actives have a fitted effect of over 45% in size; also: potency is read from the fitted curve at half-maximal effect
How it was run: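 HepG2-AhR-luc (HG2L7.5c1) cells, 4000/well, were preincubated 5 h at 37C, exposed to compound in qHTS format for 24 hr at 37C, then given CellTiter-Fluor for 30 min; viability was read as fluorescence in the reporter wells.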

[13] = target: Peroxisome proliferator-activated receptor gamma (Homo sapiens) (UniProt P37231); test: qHTS assay to identify small molecule agonists of the peroxisome proliferator-activated receptor gamma (PPARg) signaling pathway (AID 743094; active = well fitted activation curve with a large enough effect in the signal ratio in the repeat runs, not every such curve was filed as active; inconclusive = weak or mixed curves, or effect the other way; inactive = no such curve, though single readings can be large or run the other way; the % refers to the signal ratio)
How it was run: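 Stably transfected HEK293H cells (GeneBLAzer PPARg UAS-bla) were incubated with test substances for 17 h at 37C after a 5 h pre-incubation; beta-lactamase activity was then detected by FRET substrate fluorescence.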

[14] = qHTS assay to identify small molecule antagonists of the peroxisome proliferator-activated receptor gamma (PPARg) signaling pathway - cell viability counter screen (AID 743194); also: nearly all actives have a fitted effect of over 55% in size
How it was run: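 PPARg-UAS-bla HEK293H cells were plated, rested 5 h at 37 C, then treated with compounds plus rosiglitazone (50 nM final) for 17 h at 37 C; viability was then read by CellTiter-Glo luminescence after 30 min at room temperature.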

[15] = qHTS assay for small molecule agonists of the antioxidant response element (ARE) signaling pathway (AID 743202; active = well fitted activation curve with a large enough effect in the signal ratio in the repeat runs, not every such curve was filed as active; inconclusive = weak or mixed curves, or effect the other way; inactive = no such curve, though single readings can be large or run the other way; the % refers to the signal ratio; also: potency is read from the fitted curve at half-maximal effect)
How it was run: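 Compounds delivered in DMSO to ARE-bla HepG2 cells (2,000 cells/well, pre-incubated 5 h) and left 16 h at 37 C. LiveBLAzer B/G FRET substrate then added for 2 h at RT before fluorescence reading.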

[16] = qHTS assay for small molecule agonists of the antioxidant response element (ARE) signaling pathway - cell viability counter screen (AID 743203; calls by dose curve; also: nearly all actives have a fitted effect of over 55% in size; also: potency is read from the fitted curve at half-maximal effect)
How it was run: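 Cells (ARE-bla HepG2, 2,000/well) receive DMSO-dissolved compounds after a 5 hrs rest. Plates incubate 16 hrs at 37C/5% CO2. CellTiter-Glo luminescence is then recorded after 30 min at room temperature.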

[17] = qHTS assay for small molecule activators of the heat shock response signaling pathway - cell viability counter screen (AID 743209); also: nearly all actives have a fitted effect of over 50% in size
How it was run: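 Quantitative HTS format, Tox21 10K library. HeLa cells carrying an HSE-driven beta-lactamase reporter were treated 5 h at 37 C, then assessed for viability by CellTiter-Glo luminescence.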

[18] = qHTS assay for small molecule activators of the heat shock response signaling pathway (AID 743210; active = well fitted activation curve with a large enough effect in the signal ratio in the repeat runs, with a control signal flat, not every such curve was filed as active; inconclusive = weak or mixed curves; the % refers to the signal ratio; also: potency is read from the fitted curve at half-maximal effect;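 as to activation: HeLa cells with beta-lactamase reporter driven by heat shock elements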)
How it was run: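 Reporter gene assay: HeLa cells stably bearing an HSE-bla construct, compound treatment 5 h at 37 C, LiveBLAzer substrate 2.5 h at RT, fluorescence intensity.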

[19] = target: Peroxisome proliferator-activated receptor gamma (Homo sapiens) (UniProt P37231); test: qHTS assay to identify small molecule antagonists of the peroxisome proliferator-activated receptor gamma (PPARg) signaling pathway (AID 743191; calls by dose curve; also: nearly all actives have a fitted effect of over 30% in size)
How it was run: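 GeneBLAzer PPARg UAS-bla HEK293H cells carrying a UAS-driven beta-lactamase reporter were plated at 3000 cells/well, preincubated 5 h at 37C, then given compound for 17 h at 37C; LiveBLAzer B/G FRET substrate was read after 1 h at room temperature.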

[20] = qHTS assay to identify small molecule antagonists of the estrogen receptor alpha (ER-alpha) signaling pathway using the BG1 cell line (AID 743080; calls by dose curve;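 also: BG1 cells stimulated with 17beta-estradiol alongside compound; nearly all actives have a fitted effect of over 25% in size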; also: potency is read from the fitted curve at half-maximal effect)
How it was run: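 Luminescence from a 4×ERE-luciferase reporter in BG1-Luc-4E2 cells served as read-out. Cells, pre-cultured 5 days in stripped-serum phenol-red-free medium, were exposed to compound with 17beta-estradiol co-stimulation for 21.5 h at 37 C.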

Measured: Potency

Peroxisome proliferator-activated receptor gamma (Homo sapiens), sequence (P37231 whole entry, looked up): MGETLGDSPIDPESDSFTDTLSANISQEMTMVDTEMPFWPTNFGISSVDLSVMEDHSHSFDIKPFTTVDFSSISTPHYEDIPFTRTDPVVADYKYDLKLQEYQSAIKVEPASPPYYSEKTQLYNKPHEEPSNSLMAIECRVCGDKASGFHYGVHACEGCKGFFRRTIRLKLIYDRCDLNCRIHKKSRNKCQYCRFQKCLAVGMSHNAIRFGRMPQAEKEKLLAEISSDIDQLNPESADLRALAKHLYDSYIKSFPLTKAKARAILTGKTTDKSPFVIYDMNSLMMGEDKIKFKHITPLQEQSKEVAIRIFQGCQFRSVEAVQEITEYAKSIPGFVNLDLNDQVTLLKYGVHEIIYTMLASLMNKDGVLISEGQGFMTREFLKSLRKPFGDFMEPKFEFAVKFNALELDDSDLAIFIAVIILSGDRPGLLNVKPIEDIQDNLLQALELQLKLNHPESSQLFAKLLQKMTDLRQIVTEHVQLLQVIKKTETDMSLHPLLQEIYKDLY
Aryl hydrocarbon receptor (Homo sapiens), sequence (P35869 whole entry, looked up): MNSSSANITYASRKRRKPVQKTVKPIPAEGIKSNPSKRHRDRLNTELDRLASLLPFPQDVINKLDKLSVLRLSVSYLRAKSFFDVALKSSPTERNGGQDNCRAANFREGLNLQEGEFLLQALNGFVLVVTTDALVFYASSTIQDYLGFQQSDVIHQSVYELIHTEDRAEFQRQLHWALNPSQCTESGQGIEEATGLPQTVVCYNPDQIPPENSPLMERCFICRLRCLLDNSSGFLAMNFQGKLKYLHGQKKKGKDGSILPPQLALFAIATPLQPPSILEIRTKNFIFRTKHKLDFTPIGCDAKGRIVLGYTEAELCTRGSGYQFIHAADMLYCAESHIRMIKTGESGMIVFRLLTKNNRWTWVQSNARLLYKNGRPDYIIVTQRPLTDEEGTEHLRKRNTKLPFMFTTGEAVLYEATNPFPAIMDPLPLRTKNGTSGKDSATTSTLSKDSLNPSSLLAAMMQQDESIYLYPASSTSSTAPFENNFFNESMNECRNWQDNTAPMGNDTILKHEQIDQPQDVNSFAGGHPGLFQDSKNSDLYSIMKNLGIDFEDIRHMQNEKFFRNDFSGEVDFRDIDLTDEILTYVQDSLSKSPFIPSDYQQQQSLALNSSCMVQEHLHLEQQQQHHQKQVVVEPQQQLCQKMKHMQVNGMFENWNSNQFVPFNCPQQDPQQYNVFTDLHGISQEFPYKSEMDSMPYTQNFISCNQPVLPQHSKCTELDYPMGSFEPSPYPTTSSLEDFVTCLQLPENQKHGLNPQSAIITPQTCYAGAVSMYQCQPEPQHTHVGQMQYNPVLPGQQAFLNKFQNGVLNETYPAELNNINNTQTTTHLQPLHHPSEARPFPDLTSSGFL
Aromatase (Homo sapiens), sequence (P11511 whole entry, looked up): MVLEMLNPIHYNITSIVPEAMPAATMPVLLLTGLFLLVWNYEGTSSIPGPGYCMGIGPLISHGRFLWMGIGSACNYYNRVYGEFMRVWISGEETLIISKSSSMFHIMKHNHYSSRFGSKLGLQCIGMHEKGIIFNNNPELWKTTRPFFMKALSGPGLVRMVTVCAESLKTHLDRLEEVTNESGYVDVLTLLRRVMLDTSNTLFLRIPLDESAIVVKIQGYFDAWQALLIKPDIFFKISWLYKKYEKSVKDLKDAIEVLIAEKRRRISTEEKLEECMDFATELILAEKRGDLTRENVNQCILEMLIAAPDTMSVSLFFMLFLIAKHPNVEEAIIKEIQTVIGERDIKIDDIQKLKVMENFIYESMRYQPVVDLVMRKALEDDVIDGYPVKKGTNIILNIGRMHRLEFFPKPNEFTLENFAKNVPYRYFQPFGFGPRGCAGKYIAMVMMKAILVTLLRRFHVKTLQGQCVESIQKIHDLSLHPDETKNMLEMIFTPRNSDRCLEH
Estrogen receptor (Homo sapiens), sequence (P03372 whole entry, looked up): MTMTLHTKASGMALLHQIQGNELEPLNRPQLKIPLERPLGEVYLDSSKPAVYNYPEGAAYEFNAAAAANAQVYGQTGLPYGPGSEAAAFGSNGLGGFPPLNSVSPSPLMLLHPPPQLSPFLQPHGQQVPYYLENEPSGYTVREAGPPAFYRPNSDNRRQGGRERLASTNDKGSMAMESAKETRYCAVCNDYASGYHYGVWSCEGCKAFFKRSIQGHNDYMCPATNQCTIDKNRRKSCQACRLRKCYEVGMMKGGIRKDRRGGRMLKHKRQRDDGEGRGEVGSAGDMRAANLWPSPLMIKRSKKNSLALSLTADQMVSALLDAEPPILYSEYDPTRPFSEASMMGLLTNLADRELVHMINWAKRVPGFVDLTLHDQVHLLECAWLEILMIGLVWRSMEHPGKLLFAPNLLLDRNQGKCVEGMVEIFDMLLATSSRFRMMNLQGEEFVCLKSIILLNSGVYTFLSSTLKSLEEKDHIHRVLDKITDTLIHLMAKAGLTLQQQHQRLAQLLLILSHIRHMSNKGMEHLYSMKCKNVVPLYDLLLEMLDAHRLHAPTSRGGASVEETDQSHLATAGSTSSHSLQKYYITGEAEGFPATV

Cc1nc2ccccc2s1
inactive: [1] | [2] | [3] | [4] | [5] | [6] | [7] | [8] | [9] | [10] | [11] | [12] | [13] | [14] | [15] | [16] | [17]

CCOC(=O)/C=C/C(=O)O
active: [15] 9.69 µM
inactive: [1] | [2] | [3] | [4] | [6] | [7] | [8] | [9] | [10] | [11] | [12] | [13] | [14] | [16] | [17] | [18]

Cc1ccnc2ccccc12
inactive: [1] | [2] | [3] | [4] | [5] | [6] | [7] | [8] | [9] | [10] | [11] | [12] | [13] | [19] | [14] | [15] | [16] | [18]

Cc1occc1C(=O)Nc1ccc(C(=O)N2CCC(F)(F)/C(=C\C(=O)N3CCC(N4CCCCC4)CC3)c3ccccc32)cc1
inactive: [3] | [4] | [5] | [6] | [10] | [11] | [12] | [13] | [19] | [14] | [16] | [17]
active: [1] 17 µM | [2] 19.1 µM

Oc1cc(O)c(Cl)cc1Cl
inactive: [1] | [2] | [3] | [5] | [6] | [7] | [20] | [8] | [9] | [10] | [12] | [13] | [19] | [14] | [16] | [17]
active: [18] 50.2 µM

O=C1OCCN1/N=C/c1ccc([N+](=O)[O-])o1
inactive: [1] | [2] | [3] | [4] | [5] | [13] | [14] | [17] | [18]
active: [6] 848 nM [inconclusive] | [7] 168 nM | [9] 29.8 µM | [15] 15 µM

Nc1nc(Cl)nc2c1ncn2[C@@H]1O[C@H](CO)[C@@H](O)[C@@H]1F
active: [20] 3.76 µM

CCNC(=O)N1CCN(CCCC(c2ccc(F)cc2)c2ccc(F)cc2)CC1
inactive: [6] | [11] | [14] | [16] | [17] | [18]
active: [1] 21.1 µM | [2] 21.1 µM | [5] 16.9 µM | [8] 29.8 µM | [12] 13.3 µM

CCCOc1ccc(S(=O)(=O)N2CCN(CC)CC2)cc1-c1nc2c(CC)n(Cc3ccccn3)nc2c(=O)[nH]1
inactive: [1] | [3] | [4] | [5] | [6] | [7] | [20] | [8] | [9] | [10] | [11] | [14] | [16] | [17] | [18]

Cc1nccn1-c1ccc(Sc2cccc(C3(C(N)=O)CCOCC3)c2)cc1
active: [1] 27.3 µM | [2] 4.86 µM | [4] 275 nM [inconclusive] | [9] 54.5 µM
inactive: [5] | [8] | [10] | [11] | [12] | [19] | [16] | [17] | [18]

CO[C@@]12[C@H](COC(N)=O)C3=C(C(=O)C(C)=C(N)C3=O)N1C[C@@H]1N[C@@H]12
active: [1] 2.37 µM | [2] 1.33 µM | [9] 29.8 µM | [12] 29.8 µM | [16] 16.8 µM
inactive: [18]

CCc1cccc(N(C)C(N)=Nc2cccc3ccccc23)c1
active: [1] 18.8 µM | [2] 21.1 µM
inactive: [3] | [9] | [10] | [14] | [16] | [17] | [18]

Cc1cc2nc3ccc(=[N+](C)C)cc-3sc2cc1N
active: [1] 26.6 µM | [2] 21.1 µM | [9] 5.31 µM | [10] 26.6 µM | [11] 4.22 µM | [12] 9.44 µM | [15] 2.11 µM | [16] 11.9 µM
inactive: [5] | [6] | [8] | [13] | [17]

CNCCCC1c2ccccc2C=Cc2ccccc21
active: [1] 4.52 µM | [2] 11.4 µM
inactive: [4] | [5] | [6] | [7] | [20] | [8] | [9] | [10] | [11] | [12] | [14] | [16] | [18]

CC1=NN(c2ccc(C(=O)O)cc2)C(=O)C1
inactive: [1] | [2] | [5] | [8] | [9] | [10] | [12] | [13] | [19] | [14] | [15] | [16] | [17] | [18]

C[C@]12CCC(=O)C=C1C=C[C@@H]1[C@@H]2CC[C@@]2(C)[C@H]1CC[C@@]21CCC(=O)O1
inactive: [1] | [3] | [4] | [5] | [6] | [8] | [10] | [11] | [12] | [14] | [16] | [17] | [18]
active: [15] 11.9 µM
